# The full list was thinned out, with hits kept by preference.
# IDE exosite FP = displaces the probe from the exo-site of human IDE. P14735. purified IDE, FL-6b probe fluorescence polarization; stronger effect = lower value. z-score at 20 µM. hit rate 6.3% among 17,000. AID 1259349;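 active = z-score of -3 or lower, meaning strong loss of probe binding signal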;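 note: His-tagged human IDE residues 42-1019 made in E. coli with 30 nM FL-6b probe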
# Target sequence (P14735 42-1019 limits assumed): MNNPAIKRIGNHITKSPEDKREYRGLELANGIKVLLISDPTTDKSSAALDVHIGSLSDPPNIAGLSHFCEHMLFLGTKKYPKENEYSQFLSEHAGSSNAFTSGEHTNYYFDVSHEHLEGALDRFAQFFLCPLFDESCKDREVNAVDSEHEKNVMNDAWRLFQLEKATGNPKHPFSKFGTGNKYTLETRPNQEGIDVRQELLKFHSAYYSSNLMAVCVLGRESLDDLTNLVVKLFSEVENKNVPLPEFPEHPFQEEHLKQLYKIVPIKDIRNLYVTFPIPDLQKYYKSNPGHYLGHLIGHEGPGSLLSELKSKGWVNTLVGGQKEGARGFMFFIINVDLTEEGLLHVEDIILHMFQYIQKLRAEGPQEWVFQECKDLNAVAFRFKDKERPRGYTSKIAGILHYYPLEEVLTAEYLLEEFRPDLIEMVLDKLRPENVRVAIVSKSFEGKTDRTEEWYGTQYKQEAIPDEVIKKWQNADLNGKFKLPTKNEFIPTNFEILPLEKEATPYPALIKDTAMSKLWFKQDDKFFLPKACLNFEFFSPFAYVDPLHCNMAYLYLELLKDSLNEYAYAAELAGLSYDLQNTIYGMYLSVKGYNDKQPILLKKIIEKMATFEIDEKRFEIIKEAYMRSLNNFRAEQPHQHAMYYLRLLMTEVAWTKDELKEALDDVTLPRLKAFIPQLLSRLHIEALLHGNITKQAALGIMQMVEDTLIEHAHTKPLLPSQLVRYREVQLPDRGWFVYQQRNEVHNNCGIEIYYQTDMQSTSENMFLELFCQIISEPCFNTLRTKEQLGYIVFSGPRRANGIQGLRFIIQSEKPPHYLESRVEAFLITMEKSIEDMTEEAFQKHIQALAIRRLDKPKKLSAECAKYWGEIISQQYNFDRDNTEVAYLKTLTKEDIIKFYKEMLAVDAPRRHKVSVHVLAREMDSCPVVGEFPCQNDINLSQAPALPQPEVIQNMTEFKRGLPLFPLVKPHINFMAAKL
# Numbers without * were called inactive.
SMILES,IDE exosite FP
Cc1ccc(-c2ccc([C@@H]3[C@@H](CO)N4CCCCN(Cc5cncnc5)C[C@@H]34)cc2)cc1,-0.54
CC(C)CC#Cc1ccc([C@@H]2[C@H]3CN(C(=O)NC4CCCCC4)CC(=O)N3[C@H]2CO)cc1,0.86
C/C=C/c1ccc([C@H]2[C@@H](CO)N(C(=O)NC(C)C)[C@H]2CN(C)C(=O)CC)cc1,2.9
CC(C)NC(=O)N1CCCCN2[C@H](CO)[C@H](c3ccc(C#Cc4ccccc4)cc3)[C@@H]2C1,-9.8*
CN(C)C(=O)c1ccc(-c2ccc([C@@H]3[C@@H](CO)N(S(C)(=O)=O)[C@H]3C#N)cc2)cc1,-0.07
COc1ccccc1-c1ccc([C@H]2[C@@H](CO)N3CCCCN(S(=O)(=O)c4cn(C)cn4)C[C@@H]23)cc1,0.4
COc1cccc(C#Cc2ccc([C@H]3[C@H](CO)N4C(=O)CN(C(=O)c5ccncc5)C[C@@H]34)cc2)c1,-8.4*
O=C(Nc1ccccc1F)N1CCCCN2[C@H](CO)[C@H](c3ccc(C#Cc4cccnc4)cc3)[C@H]2C1,-6.9*
C[C@@H]1CN([C@@H](C)CO)C(=O)c2c(c3ccccc3n2C)-c2ccccc2CO[C@H]1CN(C)C(=O)NC1CCCCC1,0.61
O=C(CN1CCOCC1)N1CCCCN2[C@H](CO)[C@@H](c3ccc(Br)cc3)[C@@H]2C1,1.1
CCS(=O)(=O)N1CCCCN2[C@H](CO)[C@H](c3ccc(C#Cc4ccccc4OC)cc3)[C@H]2C1,-9.2*
COc1ccc(C#Cc2ccc([C@H]3[C@@H](CO)N4CCCCN(S(=O)(=O)c5cn(C)cn5)C[C@@H]34)cc2)cc1,0.19
COc1ccc(C#Cc2ccc([C@@H]3[C@@H](CO)N4CCCCN(S(=O)(=O)c5ccccc5)C[C@H]34)cc2)cc1,5.6
COc1ccccc1-c1ccc([C@H]2[C@@H](CO)N(C(=O)C3CCC3)[C@H]2C#N)cc1,-2.3
CCC(=O)N1CC(=O)N2[C@@H](CO)[C@@H](c3ccc(C#Cc4cccnc4)cc3)[C@@H]2C1,2
N#C[C@@H]1[C@H](c2ccc(C#Cc3ccc(F)cc3)cc2)[C@@H](CO)N1C(=O)C1CCCC1,-0.026
O=C(C[C@@H]1CC[C@@H]2[C@H](COC[C@H](O)CN2CCC(F)(F)F)O1)NCC1CC1,1.2
O=C(NC1CCCC1)N1CC(=O)N2[C@H](CO)[C@@H](c3ccc(/C=C/c4ccccc4)cc3)[C@H]2C1,-9.5*
C[C@H]1CC(=O)NCC/C=C\C[C@H](c2ccc3c(c2)OCO3)NC1=O,-0.59
CCC(=O)N1[C@H](CO)[C@@H](c2ccccc2-c2cccc(C)c2)[C@@H]1C#N,0.81
CCC(=O)N1[C@H](CO)[C@@H]2c3ccccc3N(C(=O)c3cnccn3)C[C@@H]21,0.33
CC(=O)N1CCCCN2[C@H](CO)[C@H](c3ccc(C#Cc4ccccc4F)cc3)[C@@H]2C1,-4.9*
Cc1cc(C(=O)Nc2ccc3c(c2)C(=O)N(C)[C@H]2CC[C@@H](CC(=O)NCc4ccc(-c5ccccc5)cc4)O[C@@H]2CO3)no1,-1.6
N#C[C@H]1[C@@H](c2ccc(C3=CCCC3)cc2)[C@H](CO)N1C(=O)Cc1ccncc1,4
CC(C)NC[C@@H]1[C@@H](c2ccc(C3=CCCCC3)cc2)[C@@H](CO)N1C(=O)CC1CC1,0.15
SMILES,IDE exosite FP
O=C(c1cccnc1)N1CC(=O)N2[C@H](CO)[C@H](c3ccc(-c4ccc(F)cc4)cc3)[C@@H]2C1,0.28
CS(=O)(=O)N1CC2(C1)[C@@H](c1ccccc1)[C@@H](CO)N2Cc1ccccc1,-1.5
O=C1CN(Cc2ccc(F)cc2)C[C@@H]2[C@H](c3ccc(-c4ccccc4)cc3)[C@H](CO)N12,0.99
COc1ccc(-c2ccc(C3[C@H]4CNC[C@@H]3N4Cc3nccs3)cc2)cc1 (stereo not given in full),2.3
Cn1cnc(S(=O)(=O)N2CCCCN3[C@H](CO)[C@H](c4ccc(-c5cccc(F)c5)cc4)[C@H]3C2)c1,-1.3
CCC(=O)N1CCCCN2[C@H](CO)[C@@H](c3ccc(/C=C/c4ccccc4)cc3)[C@@H]2C1,-4.5*
CC(=O)NC[C@@H]1[C@H](c2ccc(-c3ccccc3F)cc2)[C@@H](CO)N1C(=O)C1CC1,3
O=C(Cc1ccccc1)N1CC(=O)N2[C@H](CO)[C@H](c3ccc(C#CCc4ccccc4)cc3)[C@H]2C1,-4.3*
O=S(=O)(c1ccccc1)N1CCCCN2[C@H](CO)[C@H](c3ccc(C#Cc4ccccn4)cc3)[C@H]2C1,-3.2*
CCC(=O)N1CCCCN2[C@@H](CO)[C@H](c3ccc(C#Cc4ccccc4F)cc3)[C@@H]2C1,-3.9*
O=C(NC[C@H]1[C@@H](c2ccccc2)[C@@H](CO)N1Cc1ccccn1)C1CC1,4.8
O=C(Cc1ccccn1)N[C@H]1CC[C@@H](CCNS(=O)(=O)c2cccc(F)c2)O[C@@H]1CO,0.7
C[C@@H]1CN([C@H](C)CO)C(=O)CCCn2nncc2CO[C@H]1CN(C)C(=O)Nc1ccc(-c2cccs2)cc1,-0.43
O=C(c1ccncc1)N1CCCCN2[C@H](C1)[C@@H](c1ccc(C#Cc3ccccn3)cc1)[C@@H]2CO,0.83
COc1ccccc1-c1ccc([C@@H]2[C@@H](CO)N(C(=O)C3CC3)[C@H]2C#N)cc1,-7.8*
CC(C)N(C[C@@H]1[C@H](c2ccccc2)[C@@H](CO)N1S(C)(=O)=O)C(=O)CN(C)C,0.34
CC(C)NC(=O)N1CCCCN2[C@@H](CO)[C@@H](c3ccc(C#CC4CC4)cc3)[C@@H]2C1,-1.1
O=C(C[C@@H]1C[C@H]2c3cc(NS(=O)(=O)c4ccc(F)cc4)ccc3O[C@H]2[C@H](CO)O1)N1CCc2ccccc2C1,0.24
O=C(C1CCC1)N1C[C@@H]2N[C@H](C1)C2c1ccc(/C=C/c2ccccc2)cc1 (stereo not given in full),-1.7
O=C(c1ccccc1)N1CC(=O)N2[C@H](CO)[C@@H](c3ccc(C#Cc4ccccc4)cc3)[C@@H]2C1,-0.2
N#C[C@@H]1[C@@H](c2ccc(/C=C/c3ccccc3)cc2)[C@@H](CO)N1C(=O)Cc1ccccn1,-9.5*
Cc1cccc(S(=O)(=O)N[C@H]2CC[C@H](CCNC(=O)Nc3cc(F)ccc3F)O[C@@H]2CO)c1,3.1
COCC(=O)N(C)C[C@H]1[C@H](c2ccc(-c3ccccc3)cc2)[C@H](CO)N1C(C)=O,2.4
O=C(c1ccc2c(c1)OCO2)N1CC(=O)N2[C@H](CO)[C@H](c3ccc(C#Cc4ccccc4)cc3)[C@@H]2C1,-0.14
CO[C@@H](CN(C)C(=O)c1cc(Cl)cc(Cl)c1)[C@@H](C)CN(C(=O)Nc1ccc(F)cc1)[C@@H](C)CO,-0.44
SMILES,IDE exosite FP
CCCC#Cc1ccc([C@H]2[C@H]3CN(C(=O)c4ccccn4)CC(=O)N3[C@H]2CO)cc1,2.6
CN(C)CC#Cc1ccc([C@@H]2[C@@H](CO)N3CCCCN(C(=O)CN(C)C)C[C@H]23)cc1,1.4
COc1cccc(CN2CC3(CCN(C)CC3)c3c([nH]c4cc(OC)ccc34)[C@H]2CO)c1,-1.1
O=C(c1cccnc1)N1CCCCN2[C@H](C1)[C@@H](c1ccc(C#Cc3cccnc3)cc1)[C@@H]2CO,1.9
Cc1ccc(-c2ccc([C@@H]3[C@@H](CO)N4CCCCN(C(=O)c5ccc(F)cc5)C[C@@H]34)cc2)cc1,1.8
N#C[C@@H]1[C@@H](c2ccc(-c3cccc(F)c3)cc2)[C@H](CO)N1S(=O)(=O)c1cccc(F)c1,1.2
